# Screening results: PubChem, National Center for Advancing Translational Sciences (NCATS)
# A selection: hits, their analogues and other compounds. The true share with any hit is near 1.3%.
# VACV Venus inh: inhibitors of vaccinia virus (Venus reporter); Vaccinia virus Venus reporter expression, fluorescence; Potency, µM (doses to about 36.5 µM), for inactives: top-dose activity change, negative = inhibition, most hits filed as inhibitors; hit rate 0.46% among 330,000; AID 720580; calls by dose curve; tested in A549 cells; also: % is scaled to controls: 0 for no effect and ±100 for the full control effect; nearly all actives have a fitted effect of over 30% in size
# AmpC inh no detg: blocks E. coli AmpC beta-lactamase in detergent-free assay; P00811; AmpC nitrocefin hydrolysis, absorbance 480 nm, 0.0001% Triton; Potency, µM (top dose mostly 57.1 µM), inactives show at the top dose activity change, negative = inhibition, usual class: inhibitors; hit rate 0.52% among 330,000; AID 485341;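 also: plate controls were no compound for no effect and no enzyme for full effect; nearly all actives have a fitted effect of over 20% in size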
# Target sequence (P00811 whole entry, looked up): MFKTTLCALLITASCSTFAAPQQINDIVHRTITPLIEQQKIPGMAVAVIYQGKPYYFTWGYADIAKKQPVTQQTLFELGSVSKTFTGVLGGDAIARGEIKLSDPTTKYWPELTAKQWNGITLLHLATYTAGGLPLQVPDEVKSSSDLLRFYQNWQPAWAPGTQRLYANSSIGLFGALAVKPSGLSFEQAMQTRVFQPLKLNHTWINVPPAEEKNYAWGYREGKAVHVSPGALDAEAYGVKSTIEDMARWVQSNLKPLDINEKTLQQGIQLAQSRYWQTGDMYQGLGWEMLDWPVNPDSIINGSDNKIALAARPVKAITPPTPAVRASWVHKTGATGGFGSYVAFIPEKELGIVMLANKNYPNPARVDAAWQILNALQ
#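 AmpC (5.3 nM in the dispensed reagent) in 20 mM phosphate pH 7.0 with 0.01% (detergent screen) or 0.0001% Triton X-100 was preincubated with compounds for 15 min at room temperature. Nitrocefin was then added from an 800 uM solution, and hydrolysis was followed at 480 nm.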
# SARS PLpro yeast: SARS-CoV PLP inhibition in yeast; hit rate 0.19% among 330,000; AID 485353; Potency, µM (titrated, usually from 32.9 µM), inactives show top-dose activity, positive = growth rescue, most hits filed as activators; S. cerevisiae expressing SARS-CoV PLpro, growth rescue; calls by dose curve; also: 0% is about no effect; nearly all actives have a fitted effect of over 55% in size
# AmpC detergent: blocks E. coli AmpC beta-lactamase in detergent assay. P00811. AmpC hydrolysis of nitrocefin, absorbance 480 nm, 0.01% Triton. Potency, µM (doses to about 114 µM), without a hit: at the highest dose activity change, negative = inhibition, hits mostly inhibitors. hit rate 0.041% among 370,000;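 also: 0% = no-compound wells and -100% = no-enzyme wells; nearly all actives have a fitted effect of over 25% in size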
#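 20 mM phosphate pH 7.0 + 0.01% (detergent screen) or 0.0001% Triton X-100; 5.3 nM AmpC reagent; cpd preinc 15 min RT; nitrocefin (800 uM stock) to start; A480 q20 s × 4 min; Activity was normalised to no-enzyme and no-compound control wells.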
# Vaccinia mCherry: inhibitors of vaccinia virus infection (mCherry reporter signal) | Potency, µM (titrated, usually from 36.5 µM), for inactives: at the highest dose activity change, negative = inhibition, hits mostly inhibitors | hit rate 0.63% among 310,000 | AID 720579 | Vaccinia virus mCherry reporter infection, fluorescence; calls by dose curve; tested in A549 cells; also: % is scaled to controls: 0 for no effect and ±100 for the full control effect; nearly all actives have a fitted effect of over 35% in size
# The depositor's hits bear a star; i = inactive; ? = inconclusive; nt = no result shown. Unless noted, calls follow the shape of the dose curve; as a rule, active = well fitted curve in the direction sought with a large enough effect; inconclusive = small, poorly fitted or top-dose-only effect, or another doubt; inactive = no such curve, though single readings can be large; an effect the other way counts as inactive or inconclusive. Potency is read from the fitted curve at half-maximal effect.
SMILES,VACV Venus inh,AmpC inh no detg,SARS PLpro yeast,AmpC detergent,Vaccinia mCherry
CSc1ccc2c(c1)C(N1CCN(C)CC1)Cc1ccccc1S2 (configuration not stated),?,210%,-1%,-9%,?
CCN(CC)c1ccc(C(=O)N/N=C/c2ccccc2OC(F)F)cc1,nt,-32%,8.9µM*,4%,nt
Cc1ccc2[nH]nc(C(=O)N3CCOc4ccc(CN5CCc6sccc6C5)cc4C3)c2c1,-20%,nt,nt,nt,13µM*
CC(C)=CC(O)C/C(C)=C/COc1ccc2ccc(=O)oc2c1 (configuration not stated),10µM*,-10%,-2%,4%,10µM*
CCCCn1cnc2c(SCc3ccc([N+](=O)[O-])cc3)nc(N)nc21,?,nt,nt,nt,4µM*
COc1ccc(CN2CCC(n3cc(C(=O)N4CCCC4)nn3)CC2)c(OC)c1C,4%,nt,nt,nt,-4%
O=C1/C(=C/c2ccc(O)c(O)c2)SC(=S)N1Nc1ccccc1,i,25µM*,5%,2%,164%
Cn1c(SCC(=O)Nc2ccc(F)cc2)nnc1-c1cccnc1,-8%,32µM*,-1%,?,i
CC12CCC3C(CCC4(O)CC(O)CCC34C=NO)C1(O)CCC2C1=COC(=O)C1 (configuration not stated),0.4µM*,nt,nt,nt,32µM*
COc1cccc(/C=N/n2c(N)c(S(=O)(=O)c3cccs3)c3nc4ccccc4nc32)c1,nt,-16%,4%,6%,nt
Cc1ccc(NC2=C/C(=N/S(=O)(=O)c3cccs3)c3ccccc3C2=O)cc1,?,-30%,-14%,-5%,-15%
COc1ccccc1-c1nnc(NC(=O)CCS(=O)(=O)c2ccc(F)cc2)o1,4.5µM*,nt,nt,nt,?
CCN1CCN(Cc2ccc(NC(=O)c3ccc(C)c(NC(=O)c4c[nH]c5cc(C(F)(F)F)ccc5c4=O)c3)cc2C(F)(F)F)CC1,14µM*,85%,-6%,4%,?
Cc1sc2nc(C(C)C)nc(SCC(=O)NC3CC3)c2c1C,8%,-13%,0%,14µM*,-2%
O=C(CSc1nnc(SCc2ccccc2)s1)N/N=C/C=C/c1ccco1,-8%,11µM*,4%,?,-2%
Cc1cc(C(=O)N/N=C/c2ccc(Cl)c([N+](=O)[O-])c2)c(C)n1-c1ccc(F)cc1,-26%,16µM*,3%,-9%,?
CC(=O)N1CCN(c2nc3cc(C)ccc3cc2CN(C(=O)c2cccc3ccccc23)C2CC2)CC1,-5%,nt,nt,nt,-17%
Cc1ccc(C)c2[nH]c(=O)c(CCNC(=O)C(C)(C)C)cc12,-8%,40µM*,13%,-4%,-5%
O=C(Nc1nc(-c2cccs2)cs1)c1ccc(Cl)cc1,-18%,28µM*,-25%,6%,-11%
COc1ccc(C(=O)Nc2nc3c(s2)CCCC3)cc1S(=O)(=O)N1CCCc2ccccc21,2%,?,14%,-5%,11µM*
COc1ccc(S(=O)(=O)NCc2nc(N3CCCC3)c3cccc(C)c3n2)cc1OC,8%,nt,nt,nt,-9%
CCCSc1nnc(NC(=O)Nc2ccc(F)cc2)s1,7.9µM*,-23%,-16%,-1%,nt
C=C1C(=O)c2sccc2C(c2ccc(OC)c(OC)c2)C1COC(C)=O (configuration not stated),7.1µM*,nt,nt,nt,5µM*
CC(NC(=O)c1cccnc1)c1nnc2n1CCN(Cc1ccc(-c3ccccc3Cl)o1)CC2 (configuration not stated),-16%,nt,nt,nt,i
COc1cc(NC(=O)N2CCc3nc(NCc4cccc(Oc5ccccc5)c4)ncc3C2)cc(OC)c1OC,?,nt,nt,nt,10µM*
SMILES,VACV Venus inh,AmpC inh no detg,SARS PLpro yeast,AmpC detergent,Vaccinia mCherry
Cc1ccc(Cl)cc1NC(=O)CC(O)(C(F)(F)F)C(F)(F)F,28µM*,-16%,-29%,0%,?
CC(C)(C)C(=O)Cn1c(=N)n(Cc2ccccc2Cl)c2ccccc21,-24%,-13%,-2%,-2%,-7%
COc1ccccc1C1CN(Cc2cn(C)nc2C)Cc2ccccc2O1 (configuration not stated),-2%,nt,nt,nt,-10%
COc1ccc2c(c1)-c1nc(-n3ncc(C(=O)N(C)CC4CCCN(C)C4)c3C)ncc1CC2 (configuration not stated),-2%,nt,nt,nt,-15%
CC(C)CNc1ncnc2nc[nH]c12,-20%,nt,nt,nt,-12%
CC(C)C(=O)NCC(c1ccc2c(c1)OCO2)N1CCN(c2ccccc2)CC1 (configuration not stated),2%,nt,nt,-7%,-3%
N#CC(C#N)=Cc1ccc(O)c(O)c1,-15%,-19%,nt,?,-7%
Cc1ccc(-c2cn3c(n2)sc2cc(C(=O)NCCCN4CCCCC4)ccc23)cc1,8.9µM*,nt,nt,21%,11µM*
Nc1c(S(=O)(=O)c2cccs2)c2nc3ccccc3nc2n1/N=C/c1cccc(O)c1,11µM*,-27%,-5%,-14%,?
COc1ccc(N2C(=O)[C@@H]3C[C@H]2CN3Cc2cccn2-c2ccccn2)cc1Cl,-4%,nt,nt,nt,-16%
COc1ccc(/C=C/c2nc(C#N)c(NC3CCCCC3)o2)cc1OC,-17%,nt,nt,14%,-16%
Oc1cccc(C(Nc2ccccn2)c2ccc3cccnc3c2O)c1Cl (configuration not stated),?,nt,nt,21%,?
O=C(Nc1ccccc1N1CCOCC1)c1ccc([N+](=O)[O-])s1,7.9µM*,-10%,-5%,nt,4.5µM*
Cn1c(Oc2ccncc2)nc2cc(-c3ccsc3)sc2c1=O,?,nt,nt,nt,-26%
O=C(CSc1nc2ccc(NC(=O)c3ccccc3C(=O)O)cc2s1)Nc1ccc(F)c([N+](=O)[O-])c1,-8%,18µM*,-3%,-8%,-12%
Cc1nc2ccccc2c(=O)n1/N=C/c1cc(Br)ccc1O,-25%,-29%,25%,5%,?
Cc1ncc2c(c1CNC(=O)c1cncs1)CCN(C(=O)c1cccc(-c3cccc(F)c3)c1)C2,0%,nt,nt,nt,i
O=C(COC(=O)c1ccccc1)Nc1ncc([N+](=O)[O-])s1,-14%,-59%,-41%,nt,-16%
